ChEMBL document CHEMBL4513216, “Probing the Open Global Health Chemical Diversity Library for Multistage-Active Starting Points for Next-Generation Antimalarials” (ACS Infect Dis, 2020)
The campaign covered roughly 69,000 compounds. About 8,600 (12%) showed an effect of 50% or more. The sample holds strong results, similar compounds and a random draw of the others, so the mix is not that of the screen.

Test system: Plasmodium berghei
Assay: Screen against P. berghei liver stage (PbLuc), transformed with Luciferase, at 10uM
Assay type: functional, HepG2
Conditions: tested at 10 uM

**Q.** With CCCNc1c(NC(=O)NCCOC)c(=O)oc2ccccc12 as the molecule, how does the INHIBITION read?
**A.** -24.7%

**Q.** O=C(NCc1ccco1)[C@@]12CCO[C@@H]1CCN(CCN1CCCC1)C2 was tested. Which INHIBITION did it give?
**A.** 22.4%

**Q.** CN(Cc1nccn1C)c1ccc(-c2nccn2C)nn1 was tested. Which INHIBITION did it give?
**A.** -84.1%

**Q.** For COc1ccc(CCCC(=O)N2C[C@H](C3CC3)[C@@H](N(C)C)C2)cc1, which INHIBITION is on record?
**A.** 6.28%

**Q.** With Cc1ccc(-c2nc(CC(=O)NCC3CCCOC3)cs2)o1 (stereo unspecified) as the molecule, how does the INHIBITION read?
**A.** 44.3%

**Q.** c1cn(-c2cncc(C3CCNCC3)n2)cn1 was tested. Which INHIBITION did it give?
**A.** -64.7%

**Q.** For CCNC(=O)c1sccc1N(C)S(=O)(=O)c1ccc(Cl)cc1, which INHIBITION is on record?
**A.** 26.7%

**Q.** For CC(C)c1nccn1Cc1cc(C(=O)NCC(F)(F)F)n[nH]1, which INHIBITION is on record?
**A.** 94%

**Q.** For Cc1c[nH]c(CN(C)c2nc(C3CCCC3)nc3c2cnn3C)n1, which INHIBITION is on record?
**A.** 60.1%

**Q.** With O=C1CC2(CCN(Cc3ccsc3)C2)CN1c1ccc2c(c1)OCO2 (stereo unspecified) as the molecule, how does the INHIBITION read?
**A.** 55.5%

**Q.** Which INHIBITION does the source give for O=C(Nc1cccnc1N1CCSCC1)c1ccc2c(c1)CCC2 here?
**A.** 38.6%

**Q.** Which INHIBITION does the source give for CNC(=O)N1CC[C@H]2N(C)CC[C@@]2(C(=O)N2CCOCC2)CC1 here?
**A.** -18.4%

**Q.** With COc1cccc(-n2nnc(C(=O)N3CCCCCC3)c2C)c1 as the molecule, how does the INHIBITION read?
**A.** 2.845%

**Q.** For CC(=O)NCCNC(=O)CNC1CCCN(c2ccc(C)nn2)C1 (stereo unspecified), which INHIBITION is on record?
**A.** 47%

**Q.** COCC1CN(Cc2ccoc2)Cc2nn(CC3CC3)cc21 (stereo unspecified) was tested. Which INHIBITION did it give?
**A.** 1.9%

**Q.** Which INHIBITION does the source give for CN1CCNC(=O)C12CCN(Cc1ccco1)CC2 here?
**A.** 36.9%

**Q.** For COCC(C)NC(=O)c1cc(C)n(-c2cccc(OC)c2)c1C (stereo unspecified), which INHIBITION is on record?
**A.** 35.9%

**Q.** How did the INHIBITION turn out when COc1ccc(Nc2nc(N)c(C(C)=O)s2)cc1Cl was run?
**A.** 17.6%

**Q.** How did the INHIBITION turn out when CCc1ncc2c(n1)CN(CC(=O)Nc1nncs1)CC2 was run?
**A.** 33.8%

**Q.** Which INHIBITION does the source give for O=C(C1CC(F)(F)C1)N1CC[C@H]2OCC[C@@]2(COCC2CC2)C1 here?
**A.** 39.3%

**Q.** Which INHIBITION does the source give for CN(C)c1ncc(NC(=O)N2CCC(CN3CCCC3)C2)cn1 (stereo unspecified) here?
**A.** -45%

**Q.** For CCc1nc(C2CCCN(C(=O)c3ccccc3O)C2)no1 (stereo unspecified), which INHIBITION is on record?
**A.** 37.9%

**Q.** With CCCn1ncc(-c2ccnc(NC3CC(C)(C)NC(C)(C)C3)n2)c1C as the molecule, how does the INHIBITION read?
**A.** 80.1%

**Q.** How did the INHIBITION turn out when O=C(NC1CC1)[C@@H]1CCO[C@@H]2CCN(Cc3ccsc3)C[C@H]21 was run?
**A.** 27.3%

**Q.** How did the INHIBITION turn out when CC(=O)NCCNC(=O)c1cccc(Cn2nc(C)cc2C)c1 was run?
**A.** -18.9%

**Q.** With CCc1cc(NC2CCN(CC(N)=O)CC2)nc(N2CCCCC2)n1 as the molecule, how does the INHIBITION read?
**A.** 51.5%
